Reference: PubChem BioAssay (NCATS)
Where “and” joins values, the source holds several entries; their conditions need not be identical. Equal values may be shown once. Results filed as inconclusive are left out. A call without a number means that no potency is given here. Values without a mark were called inactive. Calls of active or inactive are those of the source. Calls follow the shape of the dose curve; as a rule, active = well fitted curve in the direction sought with a large enough effect; inconclusive = small, poorly fitted or top-dose-only effect, or another doubt; inactive = no such curve, though single readings can be large; an effect the other way counts as inactive or inconclusive.

Tests used:
[1] = molecular target: Cellular tumor antigen p53 (Homo sapiens) (UniProt P04637); assay: Primary qHTS for small molecule compounds that upregulate eGFP-tagged delta133p53alpha (in N-terminal) cells. (AID 2060322); settings: NCI-H358 eGFP-delta133p53alpha fluorescence, 24 h; activation: stronger effect = higher value; also: nearly all actives have a fitted effect of over 75% in size; also: potency is read from the fitted curve at half-maximal effect; as to activation: series mostly up to about 56 µM
Sequence of Cellular tumor antigen p53 (Homo sapiens) (P04637 whole entry, looked up): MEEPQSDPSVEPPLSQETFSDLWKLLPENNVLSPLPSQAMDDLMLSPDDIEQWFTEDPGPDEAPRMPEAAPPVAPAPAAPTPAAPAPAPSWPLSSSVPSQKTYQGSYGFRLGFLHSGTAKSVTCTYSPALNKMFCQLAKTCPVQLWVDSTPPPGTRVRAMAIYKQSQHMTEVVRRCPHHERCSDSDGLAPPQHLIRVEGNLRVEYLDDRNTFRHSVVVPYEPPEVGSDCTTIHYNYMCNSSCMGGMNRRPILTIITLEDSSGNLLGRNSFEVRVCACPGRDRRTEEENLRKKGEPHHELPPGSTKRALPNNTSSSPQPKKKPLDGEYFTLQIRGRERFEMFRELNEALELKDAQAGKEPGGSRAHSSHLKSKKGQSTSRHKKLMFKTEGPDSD
Method in brief: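 NCI-H358 cells pre-induced 24 h with 10 ng/ml doxycycline to express N-terminal eGFP-delta133p53alpha, then dosed 24 h at 37C without doxycycline; fixed, Hoechst-stained, GFP intensity by laser scanning cytometry, normalized to DMSO (0%) and 57.5 uM 5-azacytidine (100%).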

[2] = molecular target: Aldehyde dehydrogenase, mitochondrial (Homo sapiens) (UniProt P05091); assay: qHTS for Inhibitors of the Aldehyde Dehydrogenase Family (ALDH2) Primary screen (AID 2061308); also: nearly all actives have a fitted effect of over 55% in size
[3] = molecular target: Retinaldehyde dehydrogenase 3 (Homo sapiens) (UniProt P47895); assay: qHTS for Inhibitors of the Aldehyde Dehydrogenase Family (ALDH1A3) Validation screen (AID 2061312); also: nearly all actives have a fitted effect of over 45% in size
[4] = molecular target: Retinaldehyde dehydrogenase 3 (Homo sapiens) (UniProt P47895); assay: qHTS for Inhibitors of the Aldehyde Dehydrogenase Family (ALDH1A3) Primary screen (AID 2061315)
[5] = BET inhibitor-based combinations targeting novel dependencies in MECOM-rearranged (r) AML: SET-2 cell line (AID 2202231); settings: SET-2 AML cells viability, CellTiter-Glo luminescence, 48 h; viability: stronger effect = lower value, concentration not given here; also: nearly all actives have a fitted effect of over 35% in size; also: potency is read from the fitted curve at half-maximal effect
Method in brief: (§1)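 Readout: CellTiter-Glo luminescence. Exposure: 48 h, 11 concentrations, 500 cells/well. Metric: AUC and within-line Z-AUC after DMSO/empty-well normalization.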

[6] = BET inhibitor-based combinations targeting novel dependencies in MECOM-rearranged (r) AML: MV-4-11 cell line (AID 2202233); also: nearly all actives have a fitted effect of over 45% in size; also: potency is read from the fitted curve at half-maximal effect
Method in brief: (§2)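 Seeding density was 500 cells/well, and drug exposure lasted 48 hr under standard culture conditions. Read-out used CellTiter-Glo reagent with a 15 min room-temperature incubation before luminescence measurement; AUC and Z-AUC summarize the normalized responses.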

[7] = BET inhibitor-based combinations targeting novel dependencies in MECOM-rearranged (r) AML: HNT-34 cell line (AID 2202234); also: nearly all actives have a fitted effect of over 35% in size; also: potency is read from the fitted curve at half-maximal effect
Method in brief: as §2

[8] = BET inhibitor-based combinations targeting novel dependencies in MECOM-rearranged (r) AML: UCSD-AML1 cell line (AID 2202235); also: nearly all actives have a fitted effect of over 40% in size; also: potency is read from the fitted curve at half-maximal effect; as to viability (% of control): series mostly up to about 46 µM
Method in brief: as §2

[9] = BET inhibitor-based combinations targeting novel dependencies in MECOM-rearranged (r) AML: AML-191 cell line (AID 2202236; also: nearly all actives have a fitted effect of over 35% in size; also: potency is read from the fitted curve at half-maximal effect)
Method in brief: as §1

[10] = BET inhibitor-based combinations targeting novel dependencies in MECOM-rearranged (r) AML: AML-194 cell line (AID 2202237; also: nearly all actives have a fitted effect of over 40% in size; also: potency is read from the fitted curve at half-maximal effect)
Method in brief: as §1

[11] = BET inhibitor-based combinations targeting novel dependencies in MECOM-rearranged (r) AML: OCI-AML3 cell line (AID 2202232); settings: Potency: OCI-AML3 viability; also: nearly all actives have a fitted effect of over 35% in size; also: potency is read from the fitted curve at half-maximal effect; as to viability (% of control): series mostly up to about 46 µM
Method in brief: as §1

| Structure (SMILES) | activation [1] | Potency [2] | Potency [3] | Potency [4] | viability [5] [%] | Potency [6] | Potency [7] | Potency [8] | Potency [9] | Potency [10] | Potency [11] | Potency [5] | Potency [1] | viability (% of control) [7] | viability (% of control) [10] |
| --- | --- | --- | --- | --- | --- | --- | --- | --- | --- | --- | --- | --- | --- | --- | --- |
| CCCN1CCN(c2ccc(C(=O)NC3(C(=O)NCC#N)CCCCC3)cc2)CC1 | -6.68% | inactive | inactive | inactive | 102 | inactive | inactive | inactive | inactive | inactive | – | – | – | – | – |
| O=C(O)CC1CCC(c2ccc(-c3ccc(Nc4ccc(C(F)(F)F)nc4)cn3)cc2)CC1 (centres undefined) | -9.55% | inactive | inactive | inactive | 114 | inactive | – | – | inactive | inactive | inactive | – | – | – | – |
| CS(=O)(=O)c1ccc(-c2nnc(/C=C/c3nnc(-c4ccc(C#N)cc4)o3)n2-c2ccccc2Cl)nc1 | -4.77% | inactive | inactive | inactive | 111 | 10.5 µM (active) | inactive | inactive | – | inactive | – | – | – | – | – |
| COc1ccc(-n2nc(C(N)=O)c3c2C(=O)N(c2ccc(N4CCCCC4=O)cc2)CC3)cc1 | 22.9% and -7.16% | inactive | inactive | inactive | 101 | inactive | – | – | inactive | inactive | inactive | – | – | – | – |
| Cc1cnc(Nc2cccc(CN3CCOCC3)c2)nc1Nc1cccc(S(=O)(=O)NC(C)(C)C)c1 | 11% | inactive | inactive | inactive | – | 0.332 µM (active) | 1.66 µM (active) | 1.32 µM (active) | 1.66 µM (active) | 1.32 µM (active) | – | 2.63 µM (active) | – | – | – |
| COc1ccc(N(C)c2nc(C)nc3ccccc23)cc1 | 0.477% | inactive | inactive | inactive | – | 0.0105 µM (active) | – | 0.0118 µM (active) | – | 0.0105 µM (active) | 0.0093 µM (active) | 0.0118 µM (active) | – | – | – |
| CC1(C)CCC(c2ccc(Cl)cc2)=C(CN2CCN(c3ccc(C(=O)NS(=O)(=O)c4ccc(N[C@H](CCN5CCOCC5)CSc5ccccc5)c(S(=O)(=O)C(F)(F)F)c4)cc3)CC2)C1 | – | inactive | inactive | inactive | – | 0.332 µM (active) | 0.468 µM (active) | 1.05 µM (active) | 0.742 µM (active) | 0.833 µM (active) | – | 1.32 µM (active) | 26.9 µM (active) | – | – |
| Cc1cc(C(=O)N2CCN(c3cccc(Cl)c3)CC2)n(-c2ccccc2)n1 | -1.43% | inactive | inactive | inactive | – | 3.72 µM (active) | – | – | 2.09 µM (active) | 2.63 µM (active) | 4.17 µM (active) | 9.34 µM (active) | – | – | – |
| COc1ccc(-n2c(SCCCN3C(=O)c4cccc5cccc(c45)C3=O)nnc2-c2ccncc2)cc1 | -13.4% | inactive | inactive | inactive | 102 | inactive | – | inactive | inactive | inactive | inactive | – | – | – | – |
| CCNC(=O)CCC/C=C\C[C@@H]1[C@@H](/C=C/C(O)CCc2ccccc2)[C@@H](O)C[C@@H]1O (some centres undefined) | -11.9% | inactive | inactive | inactive | 121 | inactive | inactive | inactive | inactive | inactive | – | – | – | – | – |
| CCO[C@@H]1OC(=O)C[C@@H]1NC(=O)[C@@H]1CCCN1C(=O)[C@@H](NC(=O)c1ccc(N)c(Cl)c1)C(C)(C)C | -7.64% | inactive | inactive | inactive | 112 | inactive | inactive | inactive | – | inactive | – | – | – | – | – |
| OC(c1ccc(-c2ccc(CN3CCN(Cc4ccncc4)CC3)cc2)c(F)c1)(C(F)(F)F)C(F)(F)F | -11% | inactive | inactive | inactive | 101 | 8.33 µM (active) | inactive | inactive | 9.34 µM (active) | inactive | – | – | – | – | – |
| NC(=O)c1cccc2cn(-c3ccc([C@@H]4CCCNC4)cc3)nc12 | 20.3% and 6.68% | inactive | inactive | inactive | – | 4.17 µM (active) | – | – | – | – | – | 14.8 µM (active) | – | – | – |
| O=C(NCC(=O)N1CC[C@H](NC2CCC(O)(c3ccc(-c4ncccn4)cn3)CC2)C1)c1cccc(C(F)(F)F)c1 (some centres undefined) | 5.25% | inactive | inactive | inactive | 98.1 | 10.5 µM (active) | inactive | inactive | inactive | – | – | – | – | – | – |
| C=Cc1cc(O)cc2nc(-c3ccc(O)c(F)c3)oc12 | -0.955% | inactive | inactive | inactive | 113 | – | inactive | inactive | – | inactive | – | – | – | – | – |
| Cn1c(CNc2ccc(C(=N)N)cc2)nc2cc(C(=O)N(CCC(=O)O)c3ccccn3)ccc21 | 22.7% and -0.477% | inactive | inactive | inactive | 116 | – | – | – | – | – | – | – | – | 104% [at 0.315 µM] | 118% [at 0.315 µM] |
